The campaign covered roughly 39,000 compounds. About 220 (0.56%) showed activity. The entries come from a sample that favours actives as a whole. A number with no mark means an inactive call.
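Note: Wild-type cells incubated without shaking, value is the mean of two biological replicates.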

The assay relates to Escherichia coli K-12 BW25113. Description: relative growth (OD600 normalised to plate interquartile mean) (fraction); higher = less growth inhibition, active = 0.2 or less. To be noted: 50 µM; LB; incubation time: overnight (16-24 h).
In the case of `c1cnc2[nH]cc(CN3CCNCC3)c2c1`, the relative growth was 0.977.
Then `Cn1ncnc2c(=O)n(C)c(=O)nc1-2`, with 0.0341 (active).
Then `Cc1c(N)nc([C@H](CC(N)=O)NC[C@@H](N)C(N)=O)nc1C(=O)N[C@H](C(=O)N[C@@H](C)[C@H](O)[C@@H](C)C(=O)N[C@@H](C(=O)NCCc1nc(-c2nc(C(=O)NCCC[S+](C)C)cs2)cs1)[C@@H](C)O)[C@@H](O[C@H]1O[C@H](CO)[C@H](O)[C@@H](O)[C@H]1O[C@H]1O[C@H](CO)[C@@H](O)[C@H](OC(N)=O)[C@@H]1O)c1cnc[nH]1`, with 0.0324 (active); and `Oc1ccc(Cl)cc1Cc1cc(Cl)ccc1O`, with 0.398.
For `CCCCOC(=O)c1ccccc1C(=O)OCCCC` the value was 1.11; for `CC1OC(OC2CCC3(C=O)C4CCC5(C)C(C6=CC(=O)OC6)CCC5(O)C4CCC3(O)C2)C(O)C(O)C1O` (centres undefined), 1.15; for `CC1(C)C(=O)C=CC2(C)C1=C(O)C(=O)C1(C)C2CCC2(C)C(c3ccoc3)CC3OC321` (centres undefined), 1.07.
For `CC(C)C[C@@H]1C(=O)N2CCC[C@@H]2[C@]2(O)O[C@@](NC(=O)[C@@H]3C=C4c5cccc6[nH]cc(c56)C[C@@H]4N(C)C3)(C(C)C)C(=O)N12`, the relative growth is 1.04.
For `O=C1N[C@@H]2C(=C[C@H](O)[C@@H](O)[C@H]2O)c2cc3c(c(O)c21)OCO3` the value was 0.913; for `CCCCCCCCCCCCCCCC[n+]1ccccc1`, 0.16 (active); for `CN1CC(=O)N(c2cccnc2)C[C@]12CCNC2`, 0.998.
Take `CC1=C(O)C(=O)C=C2C1=CC=C1C2(C)CCC2(C)C3CC(C)(C(=O)O)CCC3(C)CCC12C` (centres undefined): the relative growth is 1.02.
In the case of `CO[C@@H]1C[C@@H](C[C@H]2CC[C@H](C)[C@H]([C@@H](C)C(=O)O)O2)O[C@]2(O[C@](C)([C@H]3CC[C@@](C)([C@H]4O[C@@H]([C@H]5O[C@@](O)(CO)[C@H](C)C[C@@H]5C)C[C@@H]4C)O3)C[C@H]2C)[C@@H]1C`, the relative growth is 0.945.
For `CCC(=O)CCCCC[C@@H]1NC(=O)[C@H]2CCCCN2C(=O)[C@H]([C@H](C)CC)NC(=O)[C@H](Cc2cn(OC)c3ccccc23)NC1=O` the value was 1; for `C[C@@H]1CC[C@@]2(OC1)O[C@H]1C[C@H]3[C@@H]4CC=C5C[C@@H](O[C@@H]6O[C@H](CO)[C@@H](O[C@@H]7O[C@@H](C)[C@H](O)[C@@H](O)[C@H]7O)[C@H](O)[C@H]6O[C@@H]6O[C@@H](C)[C@H](O)[C@@H](O)[C@H]6O)CC[C@]5(C)[C@H]4CC[C@]3(C)[C@H]1[C@@H]2C`, 0.913.
Then `CCCN1CC(CSC)CC2c3cccc4[nH]cc(c34)CC21.CS(=O)(=O)O` (centres undefined), with 1.15.
Then `CCn1cnc2c(Nc3cccc(Cl)c3)nc(N[C@@H]3CCCC[C@@H]3N)nc21`, with 0.943.
With `O=S(=O)(O)O.Oc1cccc2cccnc12`, the relative growth is 0.0986 (active).
For `Cc1c(N)nc([C@H](CC(N)=O)NC[C@@H](N)C(N)=O)nc1C(=O)N[C@H](C(=O)N[C@@H](C)[C@H](O)[C@@H](C)C(=O)N[C@@H](C(=O)NCCc1nc(-c2nc(C(=O)NCCC[S+](C)C)cs2)cs1)[C@@H](C)O)[C@@H](O[C@H]1O[C@H](CO)[C@H](O)[C@@H](O)[C@H]1O[C@H]1O[C@H](CO)[C@@H](O)[C@H](OC(N)=O)[C@@H]1O)c1c[nH]cn1` the value was 0.0355 (active).
For `OCC(Br)(Br)Br` the value was 1.02; for `CCC(N)C(O)c1ccc(O)c(O)c1.Cl` (centres undefined), 0.99; for `CC(C)C12OC1C1OC13C1(C)CCC4=C(COC4=O)C1CC1OC13C2O` (centres undefined), 0.947.
For `C[C@@]1(C(=O)O)[C@H]2CC[C@@H](O2)[C@@]1(C)C(=O)O` the value was 0.979.
With `C[CH2][Hg][S]c1ccccc1C(=O)[O-].[Na+]`, the relative growth is 0.0484 (active).
For `CCn1cc(C(=O)[O-])c(=O)c2cc3c(cc21)OCO3.[K+]` the value was 0.0482 (active).
For the compound `CC(=O)OC1CC(OC2C(O)CC(OC3C(O)CC(OC4CCC5(C)C(CCC6C5CC(O)C5(C)C(C7=CC(=O)OC7)CCC65O)C4)OC3C)OC2C)OC(C)C1OC1OC(CO)C(O)C(O)C1O` (centres undefined), the relative growth was 0.995.
In the case of `O=[N+]([O-])C(Br)(CO)CO`, the relative growth is 0.0475 (active).
Then `CC12CCC3c4ccc(OC(=O)N(CCCl)CCCl)cc4CCC3C1CCC2O` (centres undefined), with 0.992.
For `CC12CCC(O)CC1CCC1C2CC(O)C2(C)C(C3=CC(=O)OC3)CCC12O` (centres undefined) the value was 0.988.
Turning to `CN1C(=O)[C@]23CC4=CC=C[C@H](O)[C@H]4N2C(=O)[C@@]1(CO)SS3`, the relative growth is 0.0665 (active).
Then `COc1c(C[C@@H](C)O)c2c3c(C[C@@H](C)O)c(OC)c(=O)c4c(O)cc5c(c6c(cc(O)c(c1=O)c62)OCO5)c43`, with 1.08; and `CN1[C@@H]2CC[C@@H]1C[C@H](O)C2` (some centres undefined), with 1.01.
On to `NCCc1cccc2ccccc12`, for which the relative growth is 1.
For `O=c1[nH]c2ccccc2n1C1CCN(Cc2ccc(-c3nc4cc5[nH]cnc5cc4nc3-c3ccccc3)cc2)CC1` the value was 1.09; for `CN[C@@H]1[C@@H](O)[C@@H](O[C@@H]2[C@@H](O)[C@H](O[C@H]3O[C@H](CN)CC[C@H]3N)[C@@H](N)C[C@H]2N)OC[C@]1(C)O.CN[C@@H]1[C@@H](O)[C@@H](O[C@@H]2[C@@H](O)[C@H](O[C@H]3O[C@H]([C@@H](C)N)CC[C@H]3N)[C@@H](N)C[C@H]2N)OC[C@]1(C)O.CN[C@@H]1[C@@H](O)[C@@H](O[C@@H]2[C@@H](O)[C@H](O[C@H]3O[C@H]([C@@H](C)NC)CC[C@H]3N)[C@@H](N)C[C@H]2N)OC[C@]1(C)O`, 0.624; for `NC(=O)c1cn([C@H]2O[C@@H](CO)[C@H](O)[C@@H]2O)c2ncnc(N)c12`, 0.892.
For `COP(=S)(OC)Oc1cc(Cl)c(Cl)cc1Cl` the value was 0.0496 (active).
Then `CN1CCOC[C@]2(CCCNC2)C1`, with 0.994.
As for `CN(C)C(=O)[C@]1(Cc2ccccc2CN=[N+]=[N-])N=C(c2ccc(OCCCO)cc2)O[C@@H]1c1ccccc1N=[N+]=[N-]`, the relative growth was 1.02.
For `CN[C@@H]1[C@@H](O)[C@@H](O[C@@H]2[C@H](O)[C@@H](O[C@H]3O[C@H]([C@@H](C)O)[C@@H](O)[C@H](O)[C@H]3N)[C@H](N)C[C@@H]2N)OC[C@]1(C)O` the value was 0.484; for `Cc1nc(-c2ccc(-c3ccc(C(=O)N4CCc5cc6c(cc54)C4(CCN(C)CC4)CO6)cc3)c(C)c2)no1`, 0.932.
For `C[C@@H](N)Cc1ccc(O)cc1` the value was 0.992; for `Oc1cc(Cl)ccc1Oc1ccc(Cl)cc1Cl`, 0.0446 (active).
Then `C[N+](C)(C)CCCCCCCCCC[N+](C)(C)C.[Br-].[Br-]`, with 1.05; and `O=C1[O][SbH]23[O]C(=O)[C@H]([O]2)[C@H]2[O][SbH]4([O]C(=O)[C@H]([O]4)[C@H]1[O]3)[O]C2=O`, with 0.313; and `CC[C@@H](C)NC=C1C(=O)NC(=O)NC1=O`, with 1.01.
On to `O=C1CCCC2C3CCCN4CCCC(CN12)C34` (centres undefined), for which the relative growth was 1.05.
For `Nc1ccc(Cl)cc1Cl` the value was 1.02; for `COc1cc2c(cc1OC)C13CCN4CC5=CCOC6CC(=O)N2C1C6C5CC43` (centres undefined), 1.05; for `CN1C(=O)[C@@]23C[C@]4([C@@]56C[C@]78SS[C@](CO)(C(=O)N7[C@@H]5Nc5ccccc56)N(C)C8=O)c5ccccc5N[C@H]4N2C(=O)[C@@]1(CO)SS3`, 0.917.
For the compound `OCCN(CCO)CCO`, the relative growth is 0.97.
Then `[O-][n+]1ccccc1[S][Zn][S]c1cccc[n+]1[O-]`, with 0.0506 (active); and `CO[C@H]1[C@@H](O)C[C@@H](O[C@H]2[C@@H](O)C[C@@H](O[C@H]3[C@@H](O)C[C@@H](O[C@H]4CC[C@@]5(C)[C@@H](CC[C@H]6[C@@H]5C[C@@H](O)[C@@]5(C)[C@H](C7=CC(=O)OC7)CC[C@@]65O)C4)O[C@@H]3C)O[C@@H]2C)O[C@@H]1C`, with 1.
Take `CNC(=O)Oc1cccc2ccccc12`: the relative growth was 1.05.
Then `C[C@@H]1O[C@@H](O[C@H]2CC[C@]3(C=O)[C@H]4CC[C@]5(C)[C@@H](C6=CC(=O)OC6)CC[C@]5(O)[C@@H]4CC[C@]3(O)C2)[C@H](O)[C@H](O)[C@H]1O`, with 1; and `C[N+](C)(C)CCCl`, with 1.
For `O=C(Cc1ccccc1)c1ccccc1` the value was 0.986.
Then `Cc1nn[nH]n1`, with 0.979.
On to `CCOC(=O)c1c(CN2CCN(c3ccccc3)CC2)n(Cc2ccccc2)c2cc(Br)c(O)cc12`, for which the relative growth was 1.03.
For `CCOP(=S)(OCC)Oc1nc(Cl)c(Cl)cc1Cl` the value was 1.06.
Take `O=[N+]([O-])c1ccc(N(CCO)CCO)c2c1no[n+]2[O-]`: the relative growth was 0.0367 (active).
Then `C=C(C)[C@@H]1CCC(C)=C[C@H]1c1c(O)cc(CCCCC)cc1O`, with 1.01.
For `CC1OC(OC2CC(O)C3(CO)C4C(O)CC5(C)C(C6=CC(=O)OC6)CCC5(O)C4CCC3(O)C2)C(O)C(O)C1O.O.O.O.O.O.O.O.O` (centres undefined), the relative growth is 1.01.
Then `CN[C@H]1C[C@@H](N)[C@H](O)[C@@H](O[C@@H]2O[C@H](CO)[C@H](O)[C@@H]3O[C@@]4(O[C@H]23)O[C@H]([C@@H](N)CO)[C@H](O)[C@H](O)[C@H]4O)[C@@H]1O`, with 0.0323 (active).
For `CC(=O)O[C@H]1C[C@H](O[C@H]2[C@@H](O)C[C@H](O[C@H]3[C@@H](O)C[C@H](O[C@H]4CC[C@@]5(C)[C@@H](CC[C@H]6[C@@H]5C[C@@H](O)[C@]5(C)[C@@H](C7=CC(=O)OC7)CC[C@]65O)C4)O[C@@H]3C)O[C@@H]2C)O[C@H](C)[C@H]1O[C@@H]1O[C@H](CO)[C@@H](O)[C@H](O)[C@H]1O` the value was 0.986; for `CC(C)(O)/C=C/C(=O)[C@](C)(O)[C@H]1[C@H](O)C[C@@]2(C)[C@H]3CC=C4[C@@H](CC(=O)C(=O)C4(C)C)[C@]3(C)C(=O)C[C@]12C`, 0.979.
Then `C[C@@H]1O[C@@H](O[C@@H]2C[C@@H](O)[C@]3(CO)[C@H]4[C@H](O)C[C@]5(C)[C@@H](C6=CC(=O)OC6)CC[C@]5(O)[C@@H]4CC[C@]3(O)C2)[C@H](O)[C@H](O)[C@H]1O`, with 0.995.
With `C[C@@]12C(=O)OC(=O)[C@]1(C)[C@H]1CC[C@@H]2O1`, the relative growth was 0.933.
Then `COc1cccc2c1C(=O)c1c(O)c3c(c(O)c1C2=O)C[C@@](O)(C(=O)CO)C[C@@H]3O[C@H]1C[C@H](N2CCO[C@H](OC)C2)[C@H](O)[C@H](C)O1`, with 0.933.

Values taken from the supplement of paper PMC9446081.
